# Results taken from PubChem BioAssay (NCATS).
# Results filed as inconclusive are left out. Entries that show only a call come without a potency. Activity calls are given as the source filed them. Calls follow the shape of the dose curve; as a rule, active = well fitted curve in the direction sought with a large enough effect; inconclusive = small, poorly fitted or top-dose-only effect, or another doubt; inactive = no such curve, though single readings can be large; an effect the other way counts as inactive or inconclusive.
# Assays:
# [1] = P-glycoprotein substrates identified in KB-3-1 adenocarcinoma cell line, qHTS therapeutic library screen (AID 1346986); settings: KB-3-1 parental cells viability, CellTiter-Glo, 72 h; series mostly up to 44.5 µM; also: nearly all actives have a fitted effect of over 60% in size
# Procedure, shortened: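 KB-3-1 parental and colchicine-selected P-gp-overexpressing KB-8-5-11 cells (colchicine omitted during assay), 500 cells/well, dosed in dose-response for 72 h at 37 °C; CellTiter-Glo luminescence. Cytotoxic: curve class -1.1 to -2.4, max response >50%, AC50 < 10 uM.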
# [2] = qHTS assay to identify small molecule inhibitors of chordoma cells - UCH-1 (AID 1259355); settings: UCH-1 chordoma viability, CellTiter-Glo, 48 h, combination; series mostly up to 46.1 µM; also: nearly all actives have a fitted effect of over 55% in size; also: potency is read from the fitted curve at half-maximal effect
# Procedure, shortened: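 Cells (800/well) were seeded and left overnight at 37 C, 5% CO2, then treated with drugs at 15 concentrations plus a combination mix of auranofin, camptothecin, doxorubicin, rubitecan and topotecan. Viability after 48hr was read by CellTiter-Glo luminescence.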
# [3] = qHTS assay to identify small molecule inhibitors of chordoma cells - UCH-2 (AID 1259356); settings: UCH-2 chordoma viability, CellTiter-Glo ATP luminescence, 48 h; series mostly up to 46.1 µM; also: potency is read from the fitted curve at half-maximal effect
compound,measurement,setting,value
COc1cc(CCNCc2ccccc2O)c(OC)cc1C#N,Potency,[1],inactive
CC1CCC(C(C)C)C(OC(=O)c2ccccc2N)C1 (stereo unspecified),Potency,[2],inactive
same,Potency,[3],inactive
Cn1ncnc1COc1nn2c(-c3c(F)cccc3F)nnc2cc1C1CCC1,Potency,[1],inactive
O=CC=O,Potency,[3],inactive
Cc1cc(C)cc(C(=O)OC2C[C@H]3CC[C@@H](C2)N3C)c1 (stereo partly specified),Potency,[2],inactive
same,Potency,[3],inactive
C[C@]12CCC(=O)C=C1C=C[C@@H]1[C@@H]2CC[C@@]2(C)[C@H]1CC[C@@]2(O)CCC(=O)O,Potency,[2],inactive
same,Potency,[3],inactive
O=c1ccc2cc(O[C@@H]3O[C@H](CO)[C@@H](O)[C@H](O)[C@H]3O)c(O)cc2o1,Potency,[2],inactive
same,Potency,[3],inactive
CCNC1(c2cccs2)CCCCC1=O (stereo unspecified),Potency,[2],inactive
same,Potency,[3],inactive
O=C1CCO1,Potency,[3],inactive
CN1CCCC(=C(c2cccs2)c2cccs2)C1,Potency,[2],inactive
same,Potency,[3],inactive
CCNC(C)Cc1cccc(C(F)(F)F)c1 (stereo unspecified),Potency,[2],inactive
same,Potency,[3],inactive
CC(=O)O[C@H]1C[C@H](O[C@H]2[C@@H](O)C[C@H](O[C@H]3[C@@H](O)C[C@H](OC4CC[C@@]5(C)[C@H](CC[C@@H]6[C@@H]5CC[C@]5(C)[C@@H](C7=CC(=O)OC7)CC[C@]65O)C4)O[C@@H]3C)O[C@@H]2C)O[C@H](C)[C@H]1O[C@@H]1O[C@H](CO)[C@@H](O)[C@H](O)[C@H]1O (stereo partly specified),Potency,[2],447 nM (active)
same,Potency,[3],259 nM (active)
O=C1C[C@@H]2OCC=C3CN4CC[C@]56c7ccccc7N1[C@H]5[C@H]2[C@H]3C[C@H]46,Potency,[2],inactive
same,Potency,[3],inactive
same,Potency,[1],inactive
COC(=O)[C@@H]1[C@H]2CC[C@@H](C[C@H]1OC(=O)c1ccccc1)N2C,Potency,[3],inactive
CCCC(=O)OC(C(Cl)(Cl)Cl)P(=O)(OC)OC (stereo unspecified),Potency,[2],inactive
same,Potency,[3],inactive
COC1CC(O[C@H]2CC[C@@]3(C)C(=CCC4C3C(O)[C@@H](O)[C@]3(C)[C@@H](C(C)=O)CC[C@]43O)C2)OC(C)C1OC1CC(OC)C(OC2OC(C)C(O)C(O)C2O)C(C)O1 (stereo partly specified),outcome,[1],inactive [at 9.29 µM]
C=C[C@H]1CN2CC[C@H]1C[C@@H]2[C@@H](O)c1ccnc2ccccc12,Potency,[3],inactive
C[N+]1(C)CCCCC1COC(=O)C(O)(c1ccccc1)c1ccccc1 (stereo unspecified),Potency,[2],inactive
same,Potency,[3],inactive
CCC(=O)O[C@@](Cc1ccccc1)(c1ccccc1)[C@@H](C)CN(C)C,Potency,[2],inactive
same,Potency,[3],inactive
O=[N+]([O-])c1ccc(F)c([N+](=O)[O-])c1,Potency,[2],inactive
same,Potency,[3],inactive
C[C@H]1CC[C@@H]2[C@@H](C)[C@H]3[C@H](C[C@H]4[C@@H]5CC=C6CC(O[C@@H]7O[C@H](CO)[C@H](O)[C@H](O[C@@H]8O[C@H](CO)[C@@H](O)[C@H](O)[C@H]8O)[C@H]7O[C@H]7O[C@@H](C)[C@H](O)[C@@H](O)[C@H]7O)CC[C@]6(C)[C@H]5CC[C@]34C)N2C1 (stereo partly specified),Potency,[3],inactive
CNC(C)C(O)c1ccc(O)cc1 (stereo unspecified),Potency,[2],inactive
same,Potency,[3],inactive
C#CC(C)(O)CC (stereo unspecified),Potency,[2],inactive
same,Potency,[3],inactive
CCOP(=O)(OCC)O/C(=C/Cl)c1ccc(Cl)cc1Cl,Potency,[2],inactive
same,Potency,[3],inactive
